Bead autofluor: compound fluorescence in toxin protease inhibitor counterscreen; compound autofluorescence counterscreen, microsphere flow cytometry; stronger effect = higher value; fluorescence intensity (concentration not given with the values); 360,000 compounds, 3.1% hits; AID 624483; in the data active = fluorescence intensity above about 16000; inconclusive = no clear call, values can overlap the other calls
MazEF act: activators of E. coli MazEF toxin-antitoxin RNase. P0AE70. FAM/BHQ RNA-DNA oligo cleavage fluorescence, 5 h. activation, % at 20 µM. 350,000 compounds, 0.32% hits. AID 504720; in the data active = activation above about 50%
Target sequence (P0AE70 whole entry, looked up): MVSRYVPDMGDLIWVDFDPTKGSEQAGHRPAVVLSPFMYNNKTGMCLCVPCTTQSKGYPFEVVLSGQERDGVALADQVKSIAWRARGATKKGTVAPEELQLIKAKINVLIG
BoNT-F LC inh: BoNT F light chain protease inhibition; AID 588497; Multiplex microsphere protease cleavage assay, flow cytometry; 360,000 compounds, 0.22% hits; inhibition, % at 10 µM; in the data active = inhibition above about 35%, passing the limit was not always enough; inconclusive = no clear call, values can overlap the other calls; note: plate controls were buffer without enzyme for full effect and enzyme alone for no effect
BoNT A protease: blocks Botulinum neurotoxin A light chain protease | multiplex microsphere protease substrate cleavage, flow cytometry | inhibition, % at 10 µM | 360,000 compounds, 0.17% hits | AID 588499; note: plate controls were buffer without enzyme for full effect and enzyme alone for no effect
Anthrax LF prot: blocks Bacillus anthracis lethal factor protease | multiplex microsphere protease cleavage assay, LF | inhibition, % at 10 µM | 360,000 compounds, 0.12% hits; note: plate controls were buffer without enzyme for full effect and enzyme alone for no effect
* = called active by the depositor; ? = inconclusive; / = not tested or not shown. Shown are actives, neighbours in structure and some others; about 3.7% of the full set was active somewhere. Cut-off read from the data, not from the text of the source, unless noted: active = inhibition above about 30%; inconclusive = no clear call, values can overlap the other calls; inactive = below that.

SMILES | Bead autofluor | MazEF act | BoNT-F LC inh | BoNT A protease | Anthrax LF prot
O=[N+]([O-])c1cc(Br)c(O)c(/C=N/Nc2nnnn2-c2cccc3ccccc23)c1 | 22718* | -4.4 | -0.6 | -0.4 | -2.8
Clc1ccccc1Nc1ncnc2c1nnn2Cc1ccccc1 | 16216* | 8.8 | -1.6 | ? | -5.4
CCN(CC)S(=O)(=O)c1ccc(F)cc1 | 17034* | -1.5 | -2.2 | ? | 0.4
CCCCN(C(C)=O)c1c(CC)nc2ccc(C(=O)NCCCN(C)C)cn12 | 4073 | / | -0.1 | -0.7 | -8.5
Cc1nn(Cc2cccc(C(=O)O)c2)c(C)c1[N+](=O)[O-] | 4372 | 2.8 | -2.1 | 0.4 | -2.6
O=C(Nc1nccs1)c1ccc(NC(=O)c2ccco2)cc1 | 17273* | 10.5 | -6.3 | -2.1 | -4.1
Cc1cc(C)n2c(SCc3ccc(C#N)cc3)nnc2n1 | 22207* | 5.9 | 2.9 | 1.4 | -2.5
COc1ccccc1CNC(=O)COC(=O)Cn1cnc2c1c(=O)n(C)c(=O)n2C | 3341 | -8.9 | 0.6 | 0.5 | -1.5
CC(C)Cc1nnc(NC(=O)CCC(=O)N2CCN(C3CCCC3)CC2)s1 | 5659 | -5.7 | 9.1 | 1.0 | -1.2
CC(C)CNC(=O)c1coc(=O)c(Br)c1 | 8945 | -16.0 | 3.5 | 0.3 | -8.2
COc1ccc2nc(NC(=O)CSc3nnnn3C)sc2c1 | 3103 | -0.3 | 2.9 | 0.2 | 2.4
O=C1c2ccccc2C(c2nnnn2Cc2ccccc2)N1CCc1c[nH]c2ccccc12 (centres undefined) | 6300 | / | -0.4 | -0.3 | 3.8
O=C(O)Cn1nnc(-c2cccs2)n1 | 3203 | 6.9 | 3.1 | -0.4 | -5.5
Cc1nc(N2CCCC2)c2nnn(Cc3ccccc3Cl)c2n1 | 20754* | -5.2 | 5.2 | 4.5 | 0.2
COCCNC(=O)Cn1nc(-c2ccccc2OC)ccc1=O | 22415* | -0.2 | -0.2 | 1.5 | -3.1
COc1ccc(OCC(O)CNC(=O)c2ccc(Br)cc2)cc1 (centres undefined) | 21623* | 5.4 | 6.0 | 2.8 | -6.2
Cc1ccc(C(=O)COC(=O)CNC(=O)c2ccco2)cc1 | 20040* | 5.1 | -1.5 | -1.0 | 1.0
O=C(NCc1ccc2c(c1)OCO2)c1nn(-c2ccccc2)c(=O)c2ccccc12 | 21677* | -3.0 | -8.4 | ? | -8.8
CCOC(=O)CCCc1c[nH]c2ccccc12 | 21767* | -7.4 | 4.0 | 5.1 | -0.7
Nc1ccc2c(c1)Cc1c(F)cccc1-2 | 3967 | 1.9 | -8.5 | -0.5 | -3.5
N#Cc1ccsc1NC(=O)c1ccccn1 | 22222* | 9.1 | 2.8 | 2.2 | 1.7
CC1(C(=O)NCc2cccs2)Cc2c(-c3cccc(C(F)(F)F)c3)ccnc2O1 (centres undefined) | 4134 | / | -1.5 | -0.2 | -0.8
Cc1ccc([N+](=O)[O-])cc1S(=O)(=O)Nc1ccc(-c2ccc(N3CCCC3)nn2)cc1 | 5464 | -1.1 | -2.2 | 1.4 | -0.1
Cc1cccc(NC(=O)c2c(O)c3ccccc3[nH]c2=O)c1 | 3051 | -6.1 | -17.5 | 0.0 | -0.9
O=C(Nc1ccc(-c2cn3ccsc3n2)cc1)c1ccc(F)c(S(=O)(=O)N2CCOCC2)c1 | 19935* | 10.1 | -3.3 | -1.5 | -6.4
SMILES | Bead autofluor | MazEF act | BoNT-F LC inh | BoNT A protease | Anthrax LF prot
CCc1nc(SCC(=O)Nc2nnc(C(C)C)s2)n[nH]1 | 3703 | -1.1 | -5.6 | -0.6 | -7.0
O=C(c1cc(-c2cccs2)on1)N1CCc2ccccc2C1 | 22720* | -5.0 | -0.1 | 2.2 | -1.7
CCCS(=O)(=O)NC(=O)C1(C)CCN(C(=O)COc2ccc(Cl)cc2Cl)C1 (centres undefined) | 3920 | / | 1.3 | -0.2 | -0.5
N#CCCN/N=C(\Cc1nc2ccccc2[nH]1)c1ccccc1 | 22721* | -5.0 | -1.5 | 3.4 | 1.5
Cc1ccccc1NC(=O)c1csc2c1CCCC2 | 20804* | 0.3 | -3.9 | -3.1 | -4.1
CCCN(CCC)Cc1cc(=O)oc2cc(C)c(C)cc12 | 5491 | / | -3.8 | 0.2 | -1.0
COc1cc(/C=C/C(=O)OCC(=O)NC2CCS(=O)(=O)C2)ccc1OC(F)F (centres undefined) | 3624 | -1.9 | -8.7 | -1.0 | -5.6
COc1ccc(NC(=O)c2ccc(S(=O)(=O)N3CC(C)OC(C)C3)cc2)cc1 (centres undefined) | 8797 | 3.7 | -4.7 | 0.6 | -5.0
CC(C)(C)c1ccc(OCC(=O)N(Cc2cccs2)C2CCS(=O)(=O)C2)cc1 (centres undefined) | 6512 | 5.4 | -2.3 | -0.6 | 2.3
COc1ccccc1C(=O)NC(=S)/C=C1/N(C)c2ccccc2C1(C)C | 2973 | -8.1 | 4.2 | 49.2* | 24.6
O=S(=O)(c1cccc2cccnc12)N1CCOCC1 | 23370* | 10.1 | -1.0 | 0.2 | 2.2
CCc1nc2ccc(C(=O)NCc3ccc4c(c3)OCO4)cn2c1N(C)C(=O)Cc1ccccc1 | 3683 | / | 0.5 | -0.3 | -0.2
CN1CCn2c1nc(N1CCCCC1)nc2=O | 21803* | -8.2 | -8.6 | -6.3 | 0.3
O=P(C(=S)Nc1ccccc1Cl)(c1ccccc1)c1ccccc1 | 3286 | 9.7 | -1.7 | -0.3 | -1.4
CCOC(=O)C1CCCN(C(=O)CN2C(=O)c3ccccc3S2(=O)=O)C1 (centres undefined) | 3773 | 1.6 | -2.7 | -0.1 | 1.1
COC(=O)CNC(=O)c1c(-c2c(Cl)cccc2Cl)noc1C | 23118* | 2.6 | -0.7 | 1.5 | -0.4
O=C(NCCc1ccccc1)c1nc2c(nnn2Cc2ccccc2Cl)c(=O)[nH]1 | 16657* | -3.2 | -3.5 | -1.9 | -5.3
Cc1ccc(OCC(=O)N2CCCCC2)c(Br)c1 | 17161* | 1.9 | -1.5 | -3.9 | -1.7
CSc1ccccc1NC(=O)c1ccccc1N(Cc1ccccc1)S(C)(=O)=O | 19711* | 0.1 | 10.9 | 8.9 | -11.0
CC1CCCC(C)N1C(=O)COC(=O)c1ccco1 (centres undefined) | 3876 | 5.4 | -8.1 | 0.2 | 2.6
O=C(CSc1nc(=O)n2ccccc2n1)NCc1ccccc1Cl | 7964 | -3.4 | -17.0 | -7.6 | 0.2
O=C(NCc1ccc(F)cc1)c1cc(C2CCCCN2C(=O)c2ccc(Cl)cc2)on1 (centres undefined) | 3531 | / | -1.5 | 0.3 | 1.6
COc1ccc(CCNC(=O)c2nonc2N)cc1 | 6706 | 9.2 | 8.8 | 0.3 | -6.5
CCOc1ccc(NC(=S)NC(=O)c2ccco2)cc1 | 3267 | 1.8 | -18.1 | -1.2 | -4.6
Cc1ccc(CNC(=O)C2CCCCC2C(=O)O)cc1 (centres undefined) | 21599* | 1.0 | 1.1 | ? | -7.4
Cc1ccc(-c2nc3sc4c(N)ncnc4c3c3c2CCCC3)cc1 | 22379* | 36.0 | 0.7 | -0.3 | -2.4

Assay outcomes as filed in PubChem.
